# Only a selection was taken, and hits are over-represented in it overall.
# TTR transcr act – TTR transcription activation, primary screen; SH-SY5Y TTR promoter Gaussia luciferase, luminescence; 100% = recombinant luciferase protein wells; activation, % at 16.7 µM; 92,000 compounds, 1.3% hits;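 active means activation above the mean of all tested compounds plus 3 SD, cut at about 9.5% in these data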;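 further: cells exposed to compounds for one day before reading; 0% = median of all test compound wells on the plate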
# TTR inh HuH7 – decreases TTR transcription in HuH7 cells in activator counter-screen | inhibition, % at 16.7 µM | 1,100 compounds, 4% hits | HuH7 TTR promoter-Gaussia luciferase reporter, luminescence | shares compounds with TTR transcr act | AID 1117279;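 active means average inhibition above the solvent-only control wells' mean plus 3 SD, cut at about 15% in these data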;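 further: 0% = cells with DMSO only and 100% = cells with inhibitor control FD; inhibitors lower well luminescence so higher value means more inhibition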
# TTR up confirm – human TTR transcription activation, confirmation; shares compounds with TTR transcr act; SHSY5Y TTR promoter Gaussia luciferase, luminescence; 100% = purified Lucia enzyme wells, no cells; activation, % at 16.7 µM; 1,100 tested, under 10 active;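 active means mean activation above a set limit taken from the earlier primary screen, cut at about 11% in these data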;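 further: 0% = DMSO-treated cells and 100% = recombinant Lucia luciferase without cells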
# * marks the source's active call; other numbers are inactive results.
SMILES,TTR transcr act,others
O=C(Oc1coc(CSc2ncccn2)cc1=O)c1ccc([N+](=O)[O-])cc1,5,
Cc1ccc(NC(=O)Cc2n[nH]c(=S)n2C)cc1,11*,TTR inh HuH7=-5;TTR up confirm=1
Cc1ccc2nc(-c3ccccc3)nn2c1,5,
CCN(CC(=O)Nc1ccc(NC(C)=O)cc1)Cc1c(O)ccc2cc(Br)ccc12,0,
CSc1ncccc1C(=O)N1CCCC(N2CCN(c3ccccc3C)CC2)C1 (configuration not stated),-2,
Cc1nn2cc(-c3ccccc3)nc2[nH]c1=O,10*,TTR inh HuH7=1;TTR up confirm=0
COc1ccc(CN(C)CC(=O)NC(=O)Nc2ccccc2F)cc1,11*,TTR inh HuH7=-14;TTR up confirm=0
CC(C)C[C@H]1CNC(=S)N1C[C@H]1CCCN1C[C@H](CC(C)C)N1C[C@H](Cc2ccc(O)cc2)N(CCc2ccccc2)C1=S,-3,
C[C@H]1[C@@H](OC(=O)Nc2ccc(C#N)cc2)CC[C@@]23CCCN2C(=O)CCC[C@@H]13,0,
O=C(CCc1nnc2ccc(NCc3ccco3)nn12)Nc1ccccc1F,5,
CC(C)C[C@H](NC(=O)N1CC(=O)Nc2ccccc21)C(=O)N[C@H](Cc1c[nH]c2ccccc12)C(=O)O,2,
CNC(=O)c1ccccc1NC(=O)C1CC(=O)N(c2ccc(OC)cc2)C1 (configuration not stated),-2,
CCN(C[C@H]1N[C@@](CC)(C(=O)OC)[C@H]2C(=O)N(Cc3ccccc3)C(=O)[C@@H]12)C(=O)c1ccc(C(C)(C)C)cc1,-2,
O=C(Nc1cc2c(cc1Br)OCCO2)c1ccc(=O)[nH]c1,1,
COc1ccc(Cn2ccc3ccc(-c4ccc5ccn(C(=O)c6ccccc6)c5c4)cc32)cc1,-1,
CC(=O)N(C)c1cccc([N+](=O)[O-])c1,0,
O=C(C1CCCCC1)N1C[C@H](n2cc(-c3ccc(F)cc3)nn2)[C@@H](O)C[C@@H]1c1ccc(Cl)cc1,1,
CCOC(=O)C1=C(C)NC(C)=C(C(=O)OCC)C1c1ccco1,0,
CCOC(=O)N1CCN(C(=O)C[C@@H]2C[C@@]3(C(=O)OC)CC(C)(C)CC=C3N(Cc3ccc4c(c3)OCO4)C2=O)CC1,1,
CCOC(=O)Nc1nc(-c2ccccc2)c(C(=O)c2ccc(Cl)cc2)s1,11*,TTR inh HuH7=23*;TTR up confirm=0
Cc1cccc(C)c1OCc1cccc(C2Nc3ccccc3C(=O)N2Cc2ccco2)c1 (configuration not stated),-1,
COc1ccc2[nH]c3c(c2c1)CCN[C@]31C(=O)Nc2ccccc21,0,
COc1cc(SC)ccc1C(=O)NCCNC(=O)c1nonc1N,14*,TTR inh HuH7=-28;TTR up confirm=0
CC(C)(C)S(=O)N1Cc2ccc(CO)cc2[C@H]1CCO (some centres not stated),3,
CC(C)(C)c1ccc(/C=C(\C#N)C(=O)Nc2ccccn2)cc1,-2,
SMILES,TTR transcr act,others
O=[N+]([O-])c1cccnc1N1CCOCC1,0,
Fc1ccc(CSc2nnc(-c3cccs3)o2)cc1,10*,TTR inh HuH7=-14;TTR up confirm=0
COc1ccc(Cc2nc3ccc(C(=O)N4CCCC4)cc3o2)cc1,-1,
O=C(O)c1ccc(-n2nnnc2SCc2ccccc2F)cc1,0,
N#Cc1cccc(NC(=O)CC2CCCC2)c1,-1,
Cc1cc(C)c(-c2c(O)c3cccnc3n(C)c2=O)c(C)c1,10*,TTR inh HuH7=-10;TTR up confirm=0
Cc1ccc(C(C)C)cc1OCCCCN1CCCC1,0,
c1ccc(CNc2nc3ccccc3[nH]2)cc1,9.9*,TTR inh HuH7=-4;TTR up confirm=1
CC(C)CN(C(=O)CSc1nnnn1C)C1CCS(=O)(=O)C1 (configuration not stated),2,
CCn1c(C(O)c2cc(OC)c(OC)c(OC)c2)nc2ccccc21 (configuration not stated),3,
CC(c1ccccc1)N1CC(C(=O)N2CCCC(C(N)=O)C2)CC1=O (configuration not stated),-1,
CC1CN(S(=O)(=O)c2cccc(C(=O)OC(C)C(=O)NC3CCCCC3C)c2)CC(C)O1 (configuration not stated),0,
OC1CCNC(=S)N1c1ccccc1 (configuration not stated),2,
COc1cccc(OC)c1C(=O)Nc1ccncc1,3,
O=C(C[C@H]1C[C@H]2c3cc(NC(=O)CC4CC4)ccc3O[C@H]2[C@H](CO)O1)NCc1ccccc1F,-1,
O=C(OCc1cn(Cc2ccc(F)c(F)c2)nn1)N1CCCC1,0,
Cc1noc(NS(=O)(=O)c2ccc(NC(=O)c3ccc(F)cc3)cc2)c1C,-2,

# Compound activity deposited in PubChem BioAssay by The Scripps Research Institute Molecular Screening Center.
